Screening results: PubChem BioAssay, National Center for Advancing Translational Sciences (NCATS)
This excerpt belongs to a sample that is enriched for hits.
TbPYK inhibitor = T. brucei pyruvate kinase inhibition; AID 624173; Potency, µM (highest dose often 76.8 µM), for the others: top-dose activity, negative = inhibition, most hits filed as inhibitors; 410,000 compounds, 0.12% hits; TbPYK enzyme, Kinase-Glo Plus ATP luminescence, 45 min; note: potency is the fitted concentration of half-maximal effect; % is set by controls: 0 for no effect and ±100 for the full control effect; nearly all actives have a fitted effect of over 50% in size
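T. brucei PYK with substrate was exposed to pin-transferred compounds across a concentration series, then started with 130 uM ADP (final). After 45 min at room temperature, Kinase-Glo Plus luminescence was read, normalized and curve-fitted.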
Shiga toxin inh = inhibitors of Shiga toxin in Vero cells; Vero cells, Shiga toxin protein synthesis inhibition reporter; inhibition, % at 38.7 µM; 290,000 compounds, 9.2% hits; in the data active = inhibition mostly above about 28%, no sharp cut-off; inactive = mostly below about 43%; note: 0% is about no effect
CHX counter = counter-screen for Shiga toxin inhibitors: cycloheximide protein synthesis inhibition; cell reporter, cycloheximide protein synthesis inhibition counterscreen; max response, %; 300,000 compounds, 12% hits; in the data active = max response mostly above about 13%, no sharp cut-off; inactive = mostly below about 14%; note: read at 38.3 µM for the half of the compounds with a filed dose; 0% is about no effect
Sm TGR block = inhibitors of Schistosoma mansoni thioredoxin glutathione reductase. Potency, µM (highest dose often 114 µM), for the others: at the highest dose activity change, negative = inhibition, hits mostly inhibitors. 360,000 compounds, 3% hits. Q962Y6. AID 485364. purified TGR, DTNB reduction, TNB absorbance 405 nm; note: potency is the fitted concentration of half-maximal effect; % is set by controls: 0 for no effect and ±100 for the full control effect; nearly all actives have a fitted effect of over 60% in size
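Kinetic colorimetric format: TGR-catalysed, NADPH-driven DTNB reduction monitored via TNB absorbance. Enzyme dispensed at 20 nM; compound exposure 15 min at room temperature before reaction start.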
LmPK inh = inhibitors of Leishmania mexicana pyruvate kinase. Potency, µM (doses to about 57.5 µM), without a hit: top-dose activity change, negative = inhibition, most hits filed as inhibitors. 290,000 compounds, 0.37% hits. AID 1721. Q27686. purified LmPK, Kinase-Glo ATP luminescence, 1 h; note: potency is the fitted concentration of half-maximal effect; % is set by controls: 0 for no effect and ±100 for the full control effect
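Purified LmPK (0.1 nM) converted ADP (0.1 mM) to ATP with PEP (0.5 mM) in imidazole buffer pH 7.2 with KCl and MgCl2, 1 h at room temperature. ATP was read by Kinase-Glo luminescence; data normalized to uninhibited and no-enzyme controls.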
Giardia FBPA inh = blocks Giardia fructose-bisphosphate aldolase activity; 290,000 compounds, 0.71% hits; Potency, µM (series often up to 59.6 µM), for inactives: at the top dose activity, negative = inhibition, actives largely listed as inhibitors; AID 2451; purified Giardia FBPA; note: potency is the fitted concentration of half-maximal effect; % is set by controls: 0 for no effect and ±100 for the full control effect; nearly all actives have a fitted effect of over 55% in size
Target sequence (A8B2U2 whole entry, looked up): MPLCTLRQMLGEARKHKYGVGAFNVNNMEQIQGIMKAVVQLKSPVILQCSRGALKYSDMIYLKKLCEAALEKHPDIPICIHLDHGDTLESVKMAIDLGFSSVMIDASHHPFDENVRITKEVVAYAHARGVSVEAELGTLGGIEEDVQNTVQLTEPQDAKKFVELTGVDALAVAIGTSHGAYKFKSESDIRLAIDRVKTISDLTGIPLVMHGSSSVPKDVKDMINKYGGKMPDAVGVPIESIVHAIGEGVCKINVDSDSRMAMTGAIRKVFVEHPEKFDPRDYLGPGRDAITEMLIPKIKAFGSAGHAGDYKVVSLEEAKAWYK
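40 nM FBPA preincubated 10 min at RT with compound (up to 57.5 uM final), then substrate plus GAPDH/TPI/NAD/arsenate coupling and diaphorase/resazurin added. Fluorescence read after 20 min at RT, 525/598 nm.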
The depositor's hits bear a star; ? = inconclusive; / = not tested or not shown; ! = repeats disagree; [ ] = another dose, or the depositor's remark. Unless noted, calls come from the whole dose curve; as a rule, active = well fitted curve in the direction sought with a large enough effect; inconclusive = small, poorly fitted or top-dose-only effect, or another doubt; inactive = no such curve, though single readings can be large; an effect the other way counts as inactive or inconclusive.

SMILES | TbPYK inhibitor | Shiga toxin inh | CHX counter | Sm TGR block | LmPK inh | Giardia FBPA inh
Cc1ccc(S(=O)(=O)N2CCN(Cc3ccc4c(c3)OCO4)CC2)cc1 | -2% | / | / | 2% | / | /
CC(=O)c1ccccn1 | 0% | / | / | 1% | / | /
CCc1nn(CC(=O)NCc2ccc(OC)cc2OC)c(=O)c2cc3c(OC)cccc3n12 | 2% | / | / | 1% | / | /
COc1ccnc(Oc2ccc3ccccc3c2)c1C#N | -3% | 60* | 61* | 13% | 0% | 3%
NC(=O)c1ccccc1 | -11% | -17 | -1 | 8% | 0% | 2%
O=[N+]([O-])c1ccc(/C=N/Nc2ccnc3cc(Cl)ccc23)o1 | -24% | 169* | 27 | -34% | -7% | /
CN(Cc1ccccc1)C(=O)CC(=O)N(C)Cc1ccccc1 | 2% | 52* | 27* | -1% | -2% | 15%
Cc1cc(C)cc(-n2ncc3c2CCCC3NC(=O)CCN2Cc3ccccc3C2=O)c1 (stereo not drawn) | -4% | -8 | 0 | -1% | 1% | /
O=C(CN1C(=O)COc2ccccc2C1=O)c1ccc2c(c1)OCCO2 | 12% | 29 | 28* | -3% | -4% | /
COC(=O)c1cc(-c2ccc(Br)cc2)n[nH]1 | 3% | 41* | 29* | -3% | 0% | 2%
O=C(N/N=C/c1cccc(NC(=O)c2ccc(Cl)cc2)c1)c1ccc(O)cc1 | -1% | 85* | 60* | 2% | -3% | -4%
Cc1cc(C)c2[nH]c(C(=O)Nc3ccc(F)cc3Br)cc2c1 | ? | 67* | 34* | -29% | 0% | -2%
CCC(Sc1nc2n[nH]c(C)c2c(=N)n1-c1ccc(Br)cc1)C(=O)N(CC)CC (stereo not drawn) | 9%[15.4 µM] | / | / | 15% | / | /
Cc1cc2sc3nc(=O)n(-c4ccccc4)c(=O)n3c2cc1C | -4% | 32* | 25* | 4% | -9% | -4%
O=C(CSC(=S)N1CCCCC1)c1ccccc1 | 1% | 35 | 23* | / | ? | 0%
CNC(=O)c1cc(C(=O)c2ccc(F)cc2C(F)(F)F)c[nH]1 | 1% | -12 | -5 | 1% | 0% | 4%
CCNC(=O)CC1C(=O)N(c2ccc(C)cc2)C(=O)N1Cc1ccc(C)cc1 (stereo not drawn) | -3% | / | / | 3% | / | /
O=[N+]([O-])c1cccc2ccc(/C=C/c3ccc(C(F)(F)F)cc3)nc12 | -4% | 31 | 21* | 1% | -6% | -13%
O=C(/C=C/c1ccc2c(c1)OCO2)N1CCCCC1 | 0% | 45* | 39* | 0% | 0% | -6%
CCc1cccc(NC(=O)c2ccc(CNS(=O)(=O)c3ccc4c(c3)C(C)(C)C(=O)N4C)cc2)c1 | -2% | / | / | 1% | / | /
COc1c(C(=O)NCCSC(C)(C)C)ccc2ccccc12 | -2% | 39* | 13* | -3% | -4% | 3%
Cc1ccc(S(=O)(=O)Cc2csc(N)n2)cc1 | -1% | -22 | -4 | -35% | -3% | 0%
COc1ccc(-c2nc(-c3cccnc3)no2)cc1 | -3% | 59* | 45* | 12% | -15% | 3%
O=C(CSc1ccccc1C(=O)O)NC1CCCCCC1 | -1% | 24 | -3 | 7% | -1% | 6%
COc1cccc(C(=O)CN2C(=O)C(C)(C)Oc3ccc(C(=O)N4CCCCCC4)cc32)c1 | 1% | 6 | 31* | -1% | 1% | 7%
SMILES | TbPYK inhibitor | Shiga toxin inh | CHX counter | Sm TGR block | LmPK inh | Giardia FBPA inh
Cc1c([C@H]2[C@@H](CC#N)C2(C)C)c2ccccc2n1C | -8% | -1 | -1 | 0% | 2% | 1%
c1ccc(Oc2cc(-n3cncn3)ncn2)cc1 | -5% | 39* | 15 | -8% | -15% | 4%
Cc1ccc(S(=O)(=O)c2cc(O)ccc2O)cc1C | -17% | -16 | -2 | 4µM* | -2% | -10%
CCOC(=O)Cc1csc(NC(=O)c2cccc([N+](=O)[O-])c2)n1 | -11% | 4 | 0 | 3% | 5% | -15%
O=C(O)c1ccc(N2C(=O)c3cccnc3C2=O)cc1 | 6% | 30 | 19* | -1% | 1% | ?
Cc1oc(-c2ccc(C(=O)Nc3cccc(C(F)(F)F)c3)cc2)nc1CSc1ccccc1 | 0% | / | / | 15% | / | /
CC1=C(c2ccc(C)c(C)c2)S(=O)(=O)N=C1N1CCC(C(=O)NCCc2ccc(Cl)cc2)CC1 | 4% | / | / | -3% | / | /
COC(=O)c1c(NC(=O)C2CC2)sc(C(=O)Nc2ccccc2)c1C | -22% | 52* | 25* | 3% | 1% | -3%
Cc1ccc(N2C(=O)CS(=O)(=O)C23C(=O)N(Cc2ccccc2F)c2ccccc23)cc1Cl (stereo not drawn) | -1% | / | / | 11% | / | /
CCOc1ccccc1-n1c(SCC(=O)Nc2ccccc2C(=O)O)nc2ccccc2c1=O | 1% | 35* | 36* | 15% | -4% | 10%
O=C(CSc1ncnc2nc[nH]c12)c1ccc2ccccc2c1 | 2% | 42* | 33* | -2% | 1% | -14%
CC(C(=O)Nc1ccc(C(=O)O)cc1)N1C(=O)c2ccccc2C1=O (stereo not drawn) | 9% | -4 | -1 | 15% | 1% | -1%
COc1ccc(Br)cc1CNC(=O)CN1C(=O)c2cccnc2Oc2ccc(C)cc21 | -3%[15.4 µM] | / | / | -3% | / | /
COc1ccccc1C1NC(=O)c2n[nH]c(-c3cccs3)c21 (stereo not drawn) | -3% | / | / | -3% | / | /
COc1ccc(OCC(=O)OCC(=O)NC2CCCCC2C)cc1 (stereo not drawn) | 8% | / | / | 4% | / | /
O=C(CSc1ccccc1F)Nc1ccc2c(c1)OCO2 | 1% | / | / | / | / | /
Cc1cc2nc(-c3ccc(SCc4ccc(C(=O)O)cc4)nc3)[nH]c2cc1C | -15% | 45* | 37* | 17% | 1% | ?
CSc1ccccc1C(=O)C1CCCN(C(=O)c2ccc(N3CCOCC3)cc2)C1 (stereo not drawn) | -5% | 34* | 17* | -3% | 6% | 4%
CCc1nc(SCc2ccc(C(=O)OC)o2)n[nH]1 | -3% | 8 | 6 | 12% | -2% | -28%
CCCCC(=O)Nc1c(C(=O)N2CCN(c3ccccc3F)CC2)oc2ccccc12 | 3% | / | / | -4% | / | /
COc1cccc(N2CCN(c3ncccn3)CC2)c1 | 0% | 45* | 60* | -1% | -5% | 1%
CN(C)c1ccc(NC(=S)NC23CC4CC(CC(C4)C2)C3)cc1 | 0% | 52* | 44* | 8% | 6% | 3%
O=C(NCCc1ccccc1)c1ccncc1 | / | 95* | 32* | 18% | -2% | 8%
Cc1cccc(Nc2c3c(nc4nncn24)CCC3)c1C | 3% | / | / | 40µM* | / | /
Cc1ccc(NC(=O)c2noc3c2CCCCC3)cc1 | 11% | 83* | 67* | 12% | -7% | 8%
